In PubChem BioAssay (Tox21):
Inconclusive results are not listed. A call without a number means that no potency is given here. A number with no mark means an inactive call. Activity calls are given as the source filed them. Unless noted, calls come from the whole dose curve; as a rule, active = well fitted curve in the direction sought with a large enough effect in the repeat runs; inconclusive = weak or mixed curves; inactive = no such curve, though single readings can be large; an effect the other way counts as inactive or inconclusive.

Experiments:
[1] = qHTS assay to identify small molecule antagonists of the peroxisome proliferator-activated receptor gamma (PPARg) signaling pathway - cell viability counter screen (AID 743194); note: nearly all actives have a fitted effect of over 55% in size
Method in brief: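 Viability was measured as CellTiter-Glo luminescence in GeneBLAzer PPARg UAS-bla HEK293H cells. These cells had been exposed 17 h at 37 C to compounds together with rosiglitazone at 50 nM final, with the beta-lactamase readout taken in the same wells.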

[2] = qHTS assay for small molecule agonists of the antioxidant response element (ARE) signaling pathway - cell viability counter screen (AID 743203; calls by dose curve; note: nearly all actives have a fitted effect of over 55% in size)
Method in brief: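 Measured in the same wells as the beta-lactamase ARE reporter, this read-out is CellTiter-Glo luminescence from HepG2 ARE-bla cells given compounds for 16 hrs.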

[3] = qHTS assay for small molecule activators of the heat shock response signaling pathway - cell viability counter screen (AID 743209); note: nearly all actives have a fitted effect of over 50% in size
Method in brief: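 Same-well multiplex: after 2.5 h room-temperature incubation with LiveBLAzer B/G substrate and fluorescence reading, CellTiter-Glo reagent was added to HSE-bla HeLa cells that had received compound for 5 h at 37 C; luminescence read after 30 min.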

[4] = qHTS assay for small molecule activators of the heat shock response signaling pathway (AID 743210; active = well fitted activation curve with a large enough effect in the signal ratio in the repeat runs, with a control signal flat, not every such curve was filed as active; the % refers to the signal ratio; note: series mostly up to about 63 µM)
Method in brief: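 Compound exposure lasted 5 h at 37 C in HeLa cells carrying a heat-shock-element-driven beta-lactamase reporter. Read-out: fluorescence intensity after 2.5 h room-temperature loading with LiveBLAzer B/G FRET substrate.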

[5] = qHTS assay to identify small molecule agonists of the peroxisome proliferator-activated receptor delta (PPARd) signaling pathway - cell viability counter screen (AID 743211); note: nearly all actives have a fitted effect of over 55% in size; note: potency is the fitted concentration of half-maximal effect
Method in brief: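 qHTS cell viability: PPARd-bla HEK293H; 17 h cpd, 37C; CellTiter-Glo, luminescence at 30 min RT.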

[6] = qHTS assay to identify small molecule agonists of the farnesoid-X-receptor (FXR) signaling pathway - cell viability counter screen (AID 743218); note: nearly all actives have a fitted effect of over 45% in size; note: potency is the fitted concentration of half-maximal effect
Method in brief: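 Readout: CellTiter-Glo luminescence, 30 min RT, multiplexed after the FXR-bla FRET reading. HEK 293T FXR-UAS-bla cells received compound 5 h post-plating and were incubated 16 h at 37 C.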

[7] = qHTS assay to identify small molecule antagonists of the farnesoid-X-receptor (FXR) signaling pathway - cell viability counter screen (AID 743221; active = well fitted cell-killing curve with a large enough effect in the repeat runs, not every such curve was filed as active; note: nearly all actives have a fitted effect of over 50% in size; note: potency is the fitted concentration of half-maximal effect)
Method in brief: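 After a 5 h settling period, FXR-bla HEK 293T cells receive compound and chenodeoxycholic acid (50 uM final) and incubate 16 h at 37 C; CellTiter-Glo luminescence, read after 30 min at room temperature, reports cell viability.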

[8] = biological target: Vitamin D3 receptor (Homo sapiens) (UniProt P11473); test: qHTS assay to identify small molecule agonists of the vitamin D receptor (VDR) signaling pathway (AID 743222; calls by dose curve)
Method in brief: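 Following 4 h attachment at 37C, VDR-bla cells (2,000 per well) received DMSO-dissolved compounds or controls. After 16 h incubation, LiveBLAzer B/G FRET substrate was added and fluorescence read 2 h later at room temperature.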

[9] = biological target: Vitamin D3 receptor (Homo sapiens) (UniProt P11473); test: qHTS assay to identify small molecule antagonists of the vitamin D receptor (VDR) signaling pathway (AID 743223; active = well fitted inhibition curve with a large enough effect in the signal ratio in the repeat runs, not every such curve was filed as active; the % refers to the signal ratio)
Method in brief: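 Reporter line VDR-bla; stimulus 1alpha,25-(OH)2 vitamin D3, 3 nM final; compound co-addition, 16 h 37C/5% CO2; LiveBLAzer B/G substrate 2 h RT; fluorescence intensity.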

[10] = qHTS assay to identify small molecule agonists of the vitamin D receptor (VDR) signaling pathway - cell viability counter screen (AID 743224); note: nearly all actives have a fitted effect of over 50% in size; note: potency is the fitted concentration of half-maximal effect
Method in brief: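 In parallel with the bla FRET readout, cytotoxicity toward VDR-bla cells after 16 h compound exposure was assessed by CellTiter-Glo, with luminescence recorded after a 30 min room-temperature incubation.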

[11] = qHTS assay to identify small molecule that activate the aryl hydrocarbon receptor (AhR) signaling pathway - cell viability counter screen (AID 743086); note: nearly all actives have a fitted effect of over 45% in size; note: potency is the fitted concentration of half-maximal effect
Method in brief: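 Cytotoxicity counter screen: CellTiter-Fluor signal (30 min, 37 C) in 4000 HepG2 cells/well carrying the DRE-luciferase reporter, following 24 h compound exposure at 37 C.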

[12] = qHTS assay for small molecule agonists of the antioxidant response element (ARE) signaling pathway (AID 743202; active = well fitted activation curve with a large enough effect in the signal ratio in the repeat runs, not every such curve was filed as active; the % refers to the signal ratio; note: potency is the fitted concentration of half-maximal effect)
Method in brief: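 After 16 hours of compound treatment at 37 C, HepG2 cells with a stably integrated ARE-driven beta-lactamase reporter were loaded 2 hours at room temperature with LiveBLAzer B/G FRET substrate and fluorescence intensity measured.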

[13] = qHTS assay to identify small molecule antagonists of the peroxisome proliferator-activated receptor delta (PPARd) signaling pathway - cell viability counter screen (AID 743213); note: nearly all actives have a fitted effect of over 50% in size
Method in brief: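 In this counter screen, HEK293H cells carrying a UAS-beta-lactamase reporter are co-treated with test compounds and 300 nM L165041 (final) for 17 h at 37 C; cell viability is quantified by CellTiter-Glo luminescence.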

[14] = biological target: Peroxisome proliferator-activated receptor gamma (Homo sapiens) (UniProt P37231); test: qHTS assay to identify small molecule antagonists of the peroxisome proliferator-activated receptor gamma (PPARg) signaling pathway (AID 743191; calls by dose curve; note: series mostly up to about 63 µM; nearly all actives have a fitted effect of over 30% in size)
Method in brief: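 Beta-lactamase reporter under UAS control in HEK293H PPARg-bla cells; compound treatment 17 h at 37C. Read-out: fluorescence intensity after 1 h room-temperature incubation with LiveBLAzer B/G FRET substrate.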

[15] = biological target: Peroxisome proliferator-activated receptor delta (Homo sapiens) (UniProt Q03181); test: qHTS assay to identify small molecule agonists of the peroxisome proliferator-activated receptor delta (PPARd) signaling pathway (AID 743212; calls by dose curve;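 note: HEK293H cells with PPARd UAS beta-lactamase reporter GeneBLAzer system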; note: potency is the fitted concentration of half-maximal effect)
Method in brief: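 Beta-lactamase reporter readout: a ratiometric FRET signal from the LiveBLAzer substrate after 2 h at room temperature. Compound exposure at 37 °C in PPARδ-bla HEK293H cells driven by an upstream activator sequence.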

[16] = biological target: Peroxisome proliferator-activated receptor gamma (Homo sapiens) (UniProt P37231); test: qHTS assay to identify small molecule agonists of the peroxisome proliferator-activated receptor gamma (PPARg) signaling pathway (AID 743094; active = well fitted activation curve with a large enough effect in the signal ratio in the repeat runs, not every such curve was filed as active; the % refers to the signal ratio; note: potency is the fitted concentration of half-maximal effect)
Method in brief: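 Cell-based bla reporter, HEK293H background, PPARg-driven UAS. Pre-incubation 5 h, 37C, 5% CO2. Compound 17 h, 37C. Substrate 1 h RT; fluorescence.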

[17] = biological target: Peroxisome proliferator-activated receptor delta (Homo sapiens) (UniProt Q03181); test: qHTS assay to identify small molecule antagonists of the peroxisome proliferator-activated receptor delta (PPARd) signaling pathway (AID 743215; active = well fitted inhibition curve with a large enough effect in the signal ratio in the repeat runs, not every such curve was filed as active; the % refers to the signal ratio;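 note: cells stimulated with agonist L165041 at 300 nM final during compound exposure; series mostly up to about 62 µM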)
Method in brief: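 Fluorescence from cleaved LiveBLAzer B/G FRET substrate (2 h, room temperature) reports PPARd-driven beta-lactamase in HEK293H UAS-bla cells. Cells had been treated 17 h at 37 C with compound plus 300 nM final L165041.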

[18] = biological target: Bile acid receptor (Homo sapiens) (UniProt Q96RI1); test: qHTS assay to identify small molecule antagonists of the farnesoid-X-receptor (FXR) signaling pathway (AID 743217; active = well fitted inhibition curve with a large enough effect in the signal ratio in the repeat runs, not every such curve was filed as active; the % refers to the signal ratio)
Method in brief: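 FRET fluorescence after 2 h room-temperature LiveBLAzer loading gives the readout. Prior step: FXR-bla HEK 293T cells, seeded and incubated 5 h, received test compounds plus 50 uM final CDCA for 16 h at 37 °C.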

[19] = biological target: Bile acid receptor (Homo sapiens) (UniProt Q96RI1); test: qHTS assay to identify small molecule agonists of the farnesoid-X-receptor (FXR) signaling pathway (AID 743220; active = well fitted activation curve with a large enough effect in the signal ratio in the repeat runs, not every such curve was filed as active; the % refers to the signal ratio)
Method in brief: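 FXR-UAS-bla HEK 293T cells carrying a UAS-driven beta-lactamase reporter were plated for 5 h at 37C/5% CO2, then exposed to DMSO-dissolved Tox21 10K compounds for 16 h at 37C. A LiveBLAzer B/G FRET substrate was loaded for 2 h at room temperature before fluorescence reading.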

Sequence of Peroxisome proliferator-activated receptor gamma (Homo sapiens) (P37231 whole entry, looked up): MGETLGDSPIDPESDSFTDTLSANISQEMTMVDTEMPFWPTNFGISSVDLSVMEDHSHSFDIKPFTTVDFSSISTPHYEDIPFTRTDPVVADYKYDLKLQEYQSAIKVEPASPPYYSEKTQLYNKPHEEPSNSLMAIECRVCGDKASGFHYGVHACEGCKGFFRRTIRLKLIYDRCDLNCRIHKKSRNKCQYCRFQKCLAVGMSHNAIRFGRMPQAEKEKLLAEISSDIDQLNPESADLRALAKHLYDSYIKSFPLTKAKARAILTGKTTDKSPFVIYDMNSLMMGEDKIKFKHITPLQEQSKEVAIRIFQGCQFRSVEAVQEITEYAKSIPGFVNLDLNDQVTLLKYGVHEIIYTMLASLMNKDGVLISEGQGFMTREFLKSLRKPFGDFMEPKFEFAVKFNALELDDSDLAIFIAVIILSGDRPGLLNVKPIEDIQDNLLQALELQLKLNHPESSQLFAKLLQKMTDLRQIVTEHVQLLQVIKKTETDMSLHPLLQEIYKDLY
Sequence of Bile acid receptor (Homo sapiens) (Q96RI1 whole entry, looked up): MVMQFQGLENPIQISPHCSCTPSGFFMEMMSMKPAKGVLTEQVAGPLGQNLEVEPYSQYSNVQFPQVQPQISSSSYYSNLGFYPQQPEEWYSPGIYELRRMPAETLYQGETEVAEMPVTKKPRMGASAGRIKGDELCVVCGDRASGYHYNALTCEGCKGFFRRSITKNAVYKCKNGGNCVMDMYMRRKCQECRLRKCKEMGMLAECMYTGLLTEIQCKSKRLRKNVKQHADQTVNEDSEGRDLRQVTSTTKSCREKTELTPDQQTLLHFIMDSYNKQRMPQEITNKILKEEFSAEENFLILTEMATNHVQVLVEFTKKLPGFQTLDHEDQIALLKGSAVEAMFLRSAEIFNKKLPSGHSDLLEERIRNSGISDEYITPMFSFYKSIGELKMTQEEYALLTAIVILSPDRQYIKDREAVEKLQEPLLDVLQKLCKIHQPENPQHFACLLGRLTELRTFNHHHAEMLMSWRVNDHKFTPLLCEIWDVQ
Sequence of Peroxisome proliferator-activated receptor delta (Homo sapiens) (Q03181 whole entry, looked up): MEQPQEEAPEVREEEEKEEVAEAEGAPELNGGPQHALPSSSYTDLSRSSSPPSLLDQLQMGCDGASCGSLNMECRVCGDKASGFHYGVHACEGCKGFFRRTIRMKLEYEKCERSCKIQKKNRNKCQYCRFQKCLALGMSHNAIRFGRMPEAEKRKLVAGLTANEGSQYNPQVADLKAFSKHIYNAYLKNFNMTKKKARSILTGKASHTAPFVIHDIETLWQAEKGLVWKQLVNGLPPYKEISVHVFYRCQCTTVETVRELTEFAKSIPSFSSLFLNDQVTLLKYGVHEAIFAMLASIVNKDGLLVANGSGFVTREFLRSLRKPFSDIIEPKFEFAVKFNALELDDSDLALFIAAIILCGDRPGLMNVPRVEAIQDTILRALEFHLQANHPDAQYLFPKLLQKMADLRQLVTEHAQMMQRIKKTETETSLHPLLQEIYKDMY
Sequence of Vitamin D3 receptor (Homo sapiens) (P11473 whole entry, looked up): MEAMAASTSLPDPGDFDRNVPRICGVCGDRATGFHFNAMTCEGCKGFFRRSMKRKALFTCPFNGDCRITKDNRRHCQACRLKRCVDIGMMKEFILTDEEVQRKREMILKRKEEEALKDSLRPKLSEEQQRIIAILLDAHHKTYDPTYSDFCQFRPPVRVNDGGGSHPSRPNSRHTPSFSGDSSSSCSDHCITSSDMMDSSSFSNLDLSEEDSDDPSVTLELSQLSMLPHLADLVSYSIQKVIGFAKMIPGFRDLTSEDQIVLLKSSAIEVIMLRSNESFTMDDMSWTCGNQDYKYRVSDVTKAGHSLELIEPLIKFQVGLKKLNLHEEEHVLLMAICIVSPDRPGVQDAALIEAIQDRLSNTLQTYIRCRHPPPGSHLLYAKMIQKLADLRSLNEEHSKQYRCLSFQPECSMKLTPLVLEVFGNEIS

Structure (SMILES)	Potency [1]	Potency [2]	Potency [3]	Potency [4]	Potency [5]	Potency [6]	Potency [7]	Potency [8]	outcome [9]	Potency [10]	Potency [11]	Potency [12]	Potency [13]	Potency [14]	Potency [15]	Potency [16]	Potency [17]	Potency [18]	Potency [19]
COc1cc2nc(Cl)nc(N)c2cc1OC	inactive	inactive	inactive	inactive	inactive	inactive	inactive	inactive	inactive	inactive									
CN(C)c1ccc(C(c2ccccc2)c2ccc(N(C)C)cc2)cc1		inactive	inactive		inactive	inactive	inactive			inactive	inactive	inactive	inactive						
C[C@@H]1C[C@H]2[C@@H]3CCC4=CC(=O)C=C[C@]4(C)[C@@]3(F)[C@@H](O)C[C@]2(C)[C@@]1(O)C(=O)COC(=O)c1ccncc1	inactive	inactive	inactive	inactive	inactive		inactive	inactive	inactive	inactive		inactive		inactive	inactive				
COc1ccc2cccc(CCNC(C)=O)c2c1	inactive	inactive	inactive	inactive	inactive		inactive	inactive	inactive	inactive		inactive	inactive	inactive					
O=C(CS)Nc1ccccc1		inactive	inactive		inactive		inactive	inactive	inactive	inactive		inactive	inactive		inactive	inactive	inactive	inactive	inactive
Cc1cc(N)c2cc(NC(=O)Nc3ccc4nc(C)cc(N)c4c3)ccc2n1			inactive			inactive	18.8 µM (active)	inactive			inactive								inactive
O=C(O)C1(C(=O)O)CCC1.[NH2-].[NH2-].[Pt+2]	inactive	inactive	inactive	inactive	inactive	inactive	inactive			inactive				inactive	inactive		inactive	inactive	inactive
CCN(CC)c1ccc(C(=C2C=CC(=[N+](CC)CC)C=C2)c2cc(S(=O)(=O)O)ccc2S(=O)(=O)[O-])cc1	inactive	inactive		inactive		inactive	inactive			inactive		inactive	inactive					inactive	inactive
Cc1cccc(C)c1OCC(=O)N[C@@H](Cc1ccccc1)[C@@H](O)C[C@H](Cc1ccccc1)NC(=O)[C@H](C(C)C)N1CCCNC1=O		inactive	inactive				23.7 µM (active)	inactive		inactive	23.7 µM (active)	29.8 µM (active)	inactive				inactive		
CCO[C@H](Cc1ccc(OCCc2ccc(OS(C)(=O)=O)cc2)cc1)C(=O)O	inactive	inactive			inactive	inactive	inactive			inactive			inactive		11.9 µM (active)	120 nM (active)	inactive		
Cc1ccc(N=Nc2c(O)c(C(=O)O)cc3ccccc23)c(S(=O)(=O)O)c1	inactive	inactive	inactive	inactive	inactive	inactive	inactive			inactive			inactive	inactive	inactive	inactive	inactive		
CN(C)CCN(Cc1ccsc1)c1ccccn1	inactive	inactive	inactive		inactive	inactive	inactive	inactive		inactive		inactive	inactive						
CC(C)(O)c1ccc(CNC(=O)c2cccnc2Oc2ccc(F)cc2)cc1		inactive	inactive	inactive	inactive	inactive	inactive			inactive	inactive		inactive		inactive		inactive		
O=C(O)C1(C(=O)Nc2ccc(Cl)cc2Cl)CC1		inactive	inactive	inactive			inactive			inactive	inactive								inactive
COCCCN1CCC(NC(=O)c2cc(Cl)c(N)c3c2OCC3)CC1	inactive	inactive	inactive	inactive	inactive	inactive	inactive	inactive		inactive		inactive	inactive	inactive					
O=C(O)c1ccc(-n2nc(-c3ccccc3O)nc2-c2ccccc2O)cc1		inactive	inactive		inactive		inactive	inactive	inactive		inactive		inactive		inactive				
CCOC(=O)C(=O)CCc1ccccc1		inactive	inactive	inactive	inactive	inactive	inactive			inactive		inactive	inactive	inactive	inactive		inactive		
CC(C)Cc1ccc(C(C)C(=O)OCc2ccccn2)cc1 (stereo unspecified)	inactive	inactive	inactive		inactive	inactive	inactive		inactive	inactive		inactive	inactive	inactive	inactive		inactive	inactive	inactive
CCCC(=O)Nc1ccc(O)c(C(C)=O)c1	inactive	inactive	inactive	inactive	inactive	inactive	inactive			inactive		inactive			inactive		inactive		
C/C=C(/C(=C/C)c1ccc(OC(C)=O)cc1)c1ccc(OC(C)=O)cc1		inactive	inactive			inactive	inactive	inactive				13.3 µM (active)			inactive		inactive		
O=C(O)c1nc(Cl)c(Cl)c(Cl)c1Cl		inactive	inactive	inactive	inactive	inactive	inactive			inactive	inactive				inactive		inactive		
CCc1c(C(=O)NN2CCCCC2)nn(-c2ccc(Cl)cc2Cl)c1-c1ccc(Br)cc1			inactive		12.3 µM (active)	24.5 µM (active)	24.5 µM (active)			19.5 µM (active)	inactive								
CN1Cc2cc(C(=O)N3CCC(C4CCNCC4)CC3)ccc2NC(CC(=O)O)C1=O (stereo unspecified)	inactive	inactive	inactive	inactive	inactive	inactive	inactive			inactive		inactive	inactive		inactive		inactive		
